Compound activity (PubChem BioAssay)
Most compounds without a hit are left out; they make up all but 1.6% or so of the library.
RXFP1 agonist – activates the human relaxin receptor RXFP1. Q9HBX9. HEK293T-RXFP1 cAMP TR-FRET, 30 min; response scale: percent of porcine relaxin response, buffer zero. Potency, µM (doses to about 57.5 µM), without a hit: top-dose activation, hits mostly activators. hit rate 0.3% among 370,000. AID 2676; active = well fitted activation curve with a large enough effect; inconclusive = small, poorly fitted or top-dose-only effect; also: potency is read from the fitted curve at half-maximal effect; % is scaled to controls: 0 for no effect and ±100 for the full control effect; nearly all actives have a fitted effect of over 60% in size
Target sequence (Q9HBX9 whole entry, looked up): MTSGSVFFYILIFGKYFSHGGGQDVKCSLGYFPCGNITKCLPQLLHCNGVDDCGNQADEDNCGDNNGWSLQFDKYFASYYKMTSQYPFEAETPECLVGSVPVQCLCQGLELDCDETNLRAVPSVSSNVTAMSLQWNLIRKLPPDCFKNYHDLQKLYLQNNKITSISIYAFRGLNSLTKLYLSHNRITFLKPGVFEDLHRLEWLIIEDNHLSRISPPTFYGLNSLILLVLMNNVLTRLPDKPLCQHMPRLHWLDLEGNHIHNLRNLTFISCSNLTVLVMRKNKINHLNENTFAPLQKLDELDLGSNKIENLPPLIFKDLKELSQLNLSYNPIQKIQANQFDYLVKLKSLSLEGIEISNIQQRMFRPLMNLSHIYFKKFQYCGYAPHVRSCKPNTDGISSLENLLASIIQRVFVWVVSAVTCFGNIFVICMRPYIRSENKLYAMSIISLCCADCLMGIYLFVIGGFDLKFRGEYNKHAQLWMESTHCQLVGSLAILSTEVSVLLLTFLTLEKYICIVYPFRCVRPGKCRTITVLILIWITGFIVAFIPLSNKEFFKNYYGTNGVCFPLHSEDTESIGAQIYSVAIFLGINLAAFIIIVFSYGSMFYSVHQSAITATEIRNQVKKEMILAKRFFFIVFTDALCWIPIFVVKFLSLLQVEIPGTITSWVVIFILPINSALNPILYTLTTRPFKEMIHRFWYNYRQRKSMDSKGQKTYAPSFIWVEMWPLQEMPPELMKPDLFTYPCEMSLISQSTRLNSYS
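HEK293T cells stably expressing RXFP1 were pretreated with the PDE4 inhibitor Ro 20174, exposed to compounds for 30 min at 37C, lysed, and cAMP was read by TR-FRET. Data normalized to buffer (basal) and 29 nM porcine relaxin (100%).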
gsp agonist – activates gsp, the McCune-Albright syndrome mutation | gsp mutant cells, cAMP HTRF, 30 min | Potency, µM (highest dose often 76.9 µM), for inactives: at the highest dose activation (cAMP increase), most hits filed as activators | hit rate 0.13% among 340,000 | AID 624287; active = well fitted activation curve with a large enough effect; inconclusive = small, poorly fitted or top-dose-only effect, or another doubt; inactive = no such curve, though single readings can be large or run the other way; cell line not stated here;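 also: phosphodiesterase inhibitor Ro 20-1724 added with compounds to block cAMP breakdown; potency is read from the fitted curve at half-maximal effect; nearly all actives have a fitted effect of over 60% in size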
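Cells in DMEM/10% FBS with G418 were pretreated with compounds in DMSO plus […] (300 uM stock) for 30 min at 37C. cAMP was measured by HTRF (cAMP-d2 plus anti-cAMP antibody-K) after 30 min at room temperature.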
gsp antag – antagonists of gsp mutant (McCune-Albright syndrome) | hit rate 0.4% among 340,000 | AID 624288 | Potency, µM (top dose mostly 76.9 µM), for the others: top-dose activity change, negative = inhibition, actives largely listed as inhibitors | gsp-mutant cells, cAMP HTRF, 30 min; calls by dose curve; cell line not stated here;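 also: intracellular cAMP measured with PDE inhibitor Ro 20-1724 present during compound exposure; potency is read from the fitted curve at half-maximal effect; % is scaled to controls: 0 for no effect and ±100 for the full control effect; nearly all actives have a fitted effect of over 65% in size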
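G418-selected cells were plated in DMEM/10% FBS for 16-24 h at 37C, then treated with compounds plus the PDE inhibitor […] (300 uM solution added) for 30 min at 37C. Intracellular cAMP was measured by HTRF after 30 min lysis at room temperature.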
RXFP1 antag – antagonists of human relaxin receptor RXFP1. Q9HBX9. activity change, negative = inhibition, % at 57.5 µM. hit rate 0.59% among 350,000. HEK293-RXFP1, relaxin-stimulated cAMP HTRF, 30 min; active compounds read low;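 active = activity change of -60% or lower, but not beyond a set lower limit; inconclusive = change between -60% and -40%, or beyond the set limit; inactive = change above -40%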; also: % is scaled to controls: 0 for no effect and ±100 for the full control effect
Giardia kill – kills Giardia lamblia; hit rate 0.15% among 340,000; Giardia lamblia trophozoite viability; activity change, % at 7.66 µM, hits read low; in the data active = activity change below about -80%; inconclusive = between about -30% and that limit;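 also: parasites exposed to compound for two days anaerobically before the ATP read; % is scaled to controls: 0 for no effect and ±100 for the full control effect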
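Anaerobic 48 hrs incubation at 37 deg C of 100 trophozoites/well with test compounds; ATPLite 1-Step luminescence, 15-30 min RT, reports cellular ATP as viability.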
FBPA coupling cs – coupling enzyme interference in Giardia aldolase counter-screen; coupling enzyme system counterscreen, AmpLite Red fluorescence; activity change, negative = inhibition, % at 58.2 µM, hits read low; hit rate 0.67% among 290,000; in the data active = activity change below about -30%; also: % is scaled to controls: 0 for no effect and ±100 for the full control effect
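Coupling enzymes only (glyceraldehyde-3-phosphate) + compound, at 57.5 uM final, 10 min RT; add substrate/coupling/AmpLite Red mix, 20 min RT; fluorescence ex 525/em 598 nm. Actives flag coupling-system interference.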
* = called active by the depositor; ? = inconclusive; · = no result given; [ ] = remark or other dose.

SMILES	RXFP1 agonist	gsp agonist	gsp antag	RXFP1 antag	Giardia kill	FBPA coupling cs
O=C(O)COc1ccc(/C=C/c2nc(-c3ccccc3O)n[nH]2)cc1	0%	-126%	-6%	2	-4	2
CCOC(=O)[C@H](CCc1ccccc1)N[C@@H](C)C(=O)N(CC(=O)O)C1Cc2ccccc2C1	·	·	·	-5	·	·
COc1ccc(CCCc2nnc(SCC(=O)Nc3ccc(Cl)cc3)o2)cc1	3%	·	·	-3	·	·
CC(=O)c1ccc(NC(=O)c2ccc3nc(-c4ccco4)c(-c4ccco4)nc3c2)cc1	2%	-38%	-11%	-20	1	-30*
CC(=O)c1ccc(NC(=S)Nc2cccc3cnccc23)cc1	3%	10%	-1%	-22	19	-62*
Cc1ccc2nc(C)c(C(=O)N/N=C/c3ccc(C(=O)O)cc3)cc2c1	-2%	1%	0%	-62*	-6	1
COc1ccc(CCNC(=O)c2ccc(N(C)S(=O)(=O)c3ccc(C)cc3)cc2)cc1OC	1%	6%	28µM*	-2	2	-6
CCOc1ccc(CNC(=O)CCc2cn(Cc3ccccc3)c3ccccc23)cc1	-1%	0%	2%	·	-9	3
COc1ccc(C(=O)NCCN2CCCC2)cc1[N+](=O)[O-]	1%	8%[15.4 µM]	5%	5	?	2
CN1/C(=C/C(=O)c2nc(S(C)(=O)=O)ncc2Cl)C(C)(C)c2ccccc21	3%	-11%	-28%	-69*	3	2
CC1CCC(C(C)C)C(OC(=O)Cn2c(-c3ccccc3)[n+](C)c3ccccc32)C1 (stereo not given)	0%	?	3%	-71*	-28	0
COc1cc2[nH]c(=S)n(CCCN3CCOCC3)c(=O)c2cc1OC	0%	15%	5%	-68*	12	3
Cc1c(C#N)c(O)[nH]c(=O)c1N=Nc1ccc(Br)cc1C(=O)O	0%	-3%[15.4 µM]	-5%	-8	-11	-8
N#C/C(=C(/O)c1ccc2c(c1)OCO2)c1nc2cc(C(F)(F)F)ccc2s1	1%	-3%	35µM*	-1	-15	3
O=C1CCC(=O)N1CC1CC2CCC1C2 (stereo not given)	4%	3%[15.4 µM]	15%	3	-1	1
CCOc1ccc(NC(=O)C(=O)NCC(c2cccnc2)N2CCc3ccccc32)cc1 (stereo not given)	1%	·	·	-64*	·	·
CC[C@@]1(c2ccccc2)NC(=O)NC1=O	·	·	·	·	·	0
COC(=O)CCC(=O)OC1(C)C(=O)C=C2C=C(C3CC3)OC=C2C1=O (stereo not given)	·	·	·	·	·	1
Cc1ccc2[nH]c(=O)c(C(c3nnnn3C3CCCC3)N3CCCc4ccccc43)cc2c1 (stereo not given)	1%	0%	-12%	7	-9	-44*
CCOC(=O)C(Cc1ccccc1)NC(=O)CCCC(=O)c1ccccc1 (stereo not given)	1%	-13%	?	-2	24	4
CCOc1ccc(N2C=Nc3ccc(OCC)cc3C2)cc1	-1%	3%	2%	5	-21	3
O=C(/C=C/C#Cc1cccc(NS(=O)(=O)c2ccccc2)c1)NO	·	·	·	·	·	-9
N#Cc1cccc(CS(=O)(=O)c2nnnn2C2CCCCC2)c1	·	·	·	·	·	-1
Cc1cc(C)c[n+](-c2nc3ccccc3nc2[N-]S(=O)(=O)c2ccc(Br)s2)c1	0%	-13%	-2%	-4	-9	-2
CO/N=C/c1ccc(N2CCN(C(=O)c3ccc(F)cc3)CC2)c([N+](=O)[O-])c1	0%	25%	35µM*	-5	25	-6
SMILES	RXFP1 agonist	gsp agonist	gsp antag	RXFP1 antag	Giardia kill	FBPA coupling cs
COC(=O)[C@H](CO)NS(=O)(=O)c1ccc(C)cc1	·	·	7%	·	5	·
COc1ccc(NC(=O)NC(C)(C(F)(F)F)C(F)(F)F)cc1	0%	-16%	-7%	-13	-17	-1
Cc1ccc(F)cc1NC(=O)c1sc2ncn(CC(=O)N3CCN(c4ccccn4)CC3)c(=O)c2c1C	16µM*	?	1%	12	39	·
Cn1cc(Br)c(C(=O)Nc2nccs2)n1	4%	26%[15.4 µM]	-10%	-1	-4	-1
COCCN1C(=O)C(O)=C(C(=O)c2cccs2)C1c1ccccc1 (stereo not given)	27%	3.5µM*	8%	-6	22	8
CC[N+](CC)(CC)CCOC(=O)C(C1CCCC1)C1CCCC1	·	·	·	-11	·	·
CCCCn1c(SCC(=O)NC(C)CC)nc2ccc(N3CCOCC3)cc2c1=O (stereo not given)	5%	-2%	-1%	-5	18	-36*
CCOC(=O)c1ccc(NC(=O)CSc2nc(C)cc(=O)[nH]2)cc1	0%	-32%	-9%	2	-2	5
O=C(N/N=C/c1ccc([N+](=O)[O-])o1)c1ccccc1-n1cccc1	1%	?	0%	6	-99*	-2
CC12CN3CC(C)(CN(C1)C3c1c[nH]c3ccccc13)C2=O (stereo not given)	0%	18%[15.4 µM]	4%	-4	18	2
O=C(Nc1nc(=O)c2ccccc2s1)c1ccc(Cl)cc1	32µM*	?	-9%	10	-10	2
Cc1cccc(NC(=O)CCOc2ccccc2)c1C	2%	0%[15.4 µM]	0%	-1	-5	-3
Cc1cc(=O)c(C(=O)c2ccccc2)c(C)o1	·	?	3%	-12	-5	·
Oc1ccc2ccccc2c1CNc1cnc2ccccc2c1	3%	-42%	4%	-11	4	-46*
O=C(O)c1cccc(Nc2nc(-c3ccc([N+](=O)[O-])cc3)nc3ccccc23)c1	21%	?	-13%	-10	2	3
CCCCNC(=O)c1ccc2nc(-c3ccco3)c(-c3ccco3)nc2c1	2%	10%	-2%	·	-14	-39*
O=C1c2ccccc2C(=O)N1OCc1ccc(Cl)cc1	0%	-30%	-11%	-7	-4	3
O=C(C(=Cc1ccccc1)CN1CCCCC1)c1ccccc1	·	30%	-8%	-72*	-14	·
CCCCn1c(SCC(=O)Nc2ccc(OC)cc2)nc2ccc(N3CCOCC3)cc2c1=O	1%	?	-7%	-10	-2	-32*
Brc1ccc(-c2nn3c(-c4ccco4)nnc3s2)o1	13µM*	?	4%	-23	-5	4
